Values joined by “and” are separate entries in the source; they are usually repeats but may differ in a detail not shown here. Equal values may be shown once. Out of some 260,000 compounds screened, about 1,500 (0.58%) were called active. About 5% were inconclusive and are not listed.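 Rule for the calls: active = inhibition above a set limit at one or more doses, reproduced on every date tested; inconclusive = results disagree between test dates, or hit never tested in dose response; inactive = the rest.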 A selection follows. Measured potencies and affinities stand elsewhere.
biological target: Virion infectivity factor (Human immunodeficiency virus type 1 group M subtype B (isolate BH10)) + Virion infectivity factor (Human immunodeficiency virus type 1 group M subtype B (isolate BRU/LAI)) + Virion infectivity factor (Human immunodeficiency virus type 1 group M subtype B (isolate PCV12)) + Virion infectivity factor (Human immunodeficiency virus type 1 group M subtype B (isolate HXB2)) + DNA dC->dU-editing enzyme APOBEC-3G (Homo sapiens) (UniProt P69720+P69721+P69722+P69723+Q9HC16); assay: HIV-1 Vif–A3G interaction blockers – biochemical, TR-FRET, GST-Vif 1-94, biotin-A3G peptide, dose response retest, primary screen (AID 1117319); conditions: TR-FRET GST-Vif / biotin-A3G peptide binding; hits give high values;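 note: Vif residues 1-94 fused to GST binding biotinylated APOBEC3G peptide 110-148; 0% = full assay without inhibitor and 100% = GST in place of GST-Vif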

inhibition, inactive:
O=S(=O)(NCCN1CCN(S(=O)(=O)c2ccccc2F)CC1)c1ccccc1F 1.35%
O=C1NC(=O)/C(=C\c2cn(CC(=O)N3CCOCC3)c3ccccc23)S1 -3.19%
O=C(COC(=O)/C=C/c1cc(Br)ccc1F)Nc1ccc2[nH]c(=O)[nH]c2c1 -2.89%
Cc1cccc(N2CC(C(=O)O)CC2=O)c1 (stereo not given) -2.42%
Cc1ccc(SCC(=O)Nc2nnc(-c3ccco3)o2)cc1 6.62%
CC(=O)Nc1ccc(N=Cc2c(O)c3ccccc3oc2=O)cc1 -14.5%
Cc1ccc(-c2oc3ncnc(N)c3c2-c2ccc(C)cc2)cc1 -8.91%
COc1ccc(-c2oc3ncnc(N)c3c2-c2ccccc2)cc1 -1.94%
Cc1c(NC(=O)COc2ccc(C(C)C)cc2)c(=O)n(-c2ccccc2)n1C -8.62%
CCCCCCC(O)(c1ccccc1)C(CN1CCOCC1)c1ccccc1 (stereo not given) 0.34%
Cc1noc(N)c1C(=O)Nc1ccc(F)c(Cl)c1 -9.43%
CCc1noc(C)c1C(=O)Nc1ccc(F)c(F)c1 -2.68%
Cc1nc2scc(-c3ccc(Cl)cc3)c2c(=O)o1 19.2%
CCOc1ccc(C(=O)COc2ccc(NC(C)=O)cc2)cc1 6.05%
CCOC(=O)C1=c2s/c(=C\c3ccncc3)c(=O)n2C(N)=C(C(=O)OC)C1c1ccncc1 (stereo not given) -6.47%
CCOC(=O)C1=C(N)n2c(s/c(=C\c3cccs3)c2=O)=C(C(=O)OCC)C1c1cccs1 (stereo not given) -6.07% and -0.48%
CCOC(=O)C1=C(N)n2c(s/c(=C\c3ccncc3)c2=O)=C(C(=O)OCC)C1c1ccncc1 (stereo not given) -12.8%
CCOC(=O)C1=c2s/c(=C\c3cccnc3)c(=O)n2C(N)=C(C(=O)OC)C1c1cccnc1 (stereo not given) -8.08%
CCOC(=O)C1=C(C)NC(C)=C(C(=O)OCC)C1c1ccco1 22.4%
CCOC(=O)C1=C(N)n2c(s/c(=C/c3ccccc3)c2=O)=C(C(=O)OCC)C1c1ccccc1 (stereo not given) -3.94%
Cc1cc(SCC(=O)OC(C)C(=O)N(C)c2ccccc2)nc2ccccc12 (stereo not given) -7.66%
COC(=O)c1ccc(CNC(=O)Cn2nnnc2CN(C)C(C)C)cc1 -4.98%
COCCNC(=O)CSc1cc(-c2ccccc2)c2ccc(OC)cc2n1 -24.8%
COc1ccccc1CNC(=O)c1ccc(OC(C)C)cc1 -1.85%
O=C(NCc1cccnc1)c1nn2cccnc2c1Cl 14.7%
O=C(CSc1nnc2ccccn12)NNC(=O)c1cccc([N+](=O)[O-])c1 -9.15%
COc1cc2nc(CCc3ccccc3)oc(=O)c2cc1OC 19.2%
N#Cc1ccc2c(c1)nc1ccccn12 16.5%
Clc1cc2nc3ccccn3c2cc1Cl -1.52%
CC1=CN2CC(O)CN=C2C=C1 (stereo not given) -3.44%
Cc1cnc(C(=O)OCC(=O)N(Cc2ccccc2)C(C)(C)C)cn1 -7.28%
Cc1cc(C(=O)OCC(=O)c2ccc3c(c2)OCCO3)c(C)o1 7.16%
COC(=O)CCN(C(=O)c1ccc(Cl)c([N+](=O)[O-])c1)c1ccccn1 21.1%
CN1c2ccc([N+](=O)[O-])cc2N(C)C1(C)c1ccccc1 (stereo not given) -8.03%
O=[N+]([O-])c1ccc2c(c1)N([O-])C1(CCCCC1)[N+]2=O -0.91%
O=C(COC(=O)c1ccc(S(=O)(=O)N2CCOCC2)cc1)Nc1ccccc1F -5.99%
C=CCN(CC=C)C(=S)NC(=O)c1ccc(C)c(Br)c1 3.99%
C=CCN(CC=C)C(=S)NC(=O)c1ccc(OC)c(Br)c1 3.9%
C[n+]1ccn(CC(=O)c2cccs2)c1 -0.3%
O=[N+]([O-])c1ccc2nc(CN3CCCCC3)[nH]c2c1 -2.67%
Nc1ccc(C(=O)NCCCCCCNC(=O)c2ccc(N)cc2)cc1 -3.48%
Nc1ccc(C(=O)C(=O)c2ccc(N)cc2)cc1 -4.86%
CC(C)=CCN1CCN(Cc2cccn2-c2nccs2)CC1CCO (stereo not given) 3.13%
C/C(=N\NC(=O)CNC(=O)c1ccco1)c1ccc(Br)cc1 -0.8%
COc1ccc(/C=C/c2nc3ccccc3c(=O)n2-c2cccc(C(=O)O)c2)cc1 -12.6%
CCn1c(/C=C/c2ccc(O)c(O)c2)nc2ccccc2c1=O 23.1%
CC1(C)Cc2c(C#N)c(N)sc(=S)c2CO1 18.9%
N#Cc1c(N)sc2c1CCCCCC2 22.4%
CS(=O)(=O)N1CCC(C(=O)Nc2cccc(C(F)(F)F)c2)CC1 30.5%
COc1ccc(CCNC(=O)COC(=O)/C=C/c2ccc3c(c2)OCO3)cc1 -7.05%
COc1ccc(CCn2c(O)c(C=Nc3cccc(F)c3)c(=O)[nH]c2=O)cc1OC 22.7%
CC(=O)N1CCN(c2ccc(N=Cc3c(O)n(Cc4ccccc4)c(=O)[nH]c3=O)cc2)CC1 15.1%
COc1ccc(CCn2c(N)cc(=O)[nH]c2=O)cc1OC -7.47%
CCc1ccc(-n2c(O)c(C=NCCN(CC)CC)c(=O)[nH]c2=O)cc1 1.67%
COc1cccc(CNS(=O)(=O)c2ccc3c(c2)CCN3C(=O)C2CC2)c1 5.57%
CCCC(NC(=O)CCc1c(C)c2cc3c(-c4ccccc4)coc3cc2oc1=O)C(=O)O (stereo not given) -3.65%
O=c1cc(O)n(-c2ccc(Cl)cc2)c(=S)[nH]1 -0.58%
O=c1cc(O)n(-c2ccccc2)c(=S)[nH]1 30.2%
CC(C)[C@H](NC(=O)c1c(F)cccc1F)C(=O)OCC(=O)NC(=O)NC1CCCC1 -7.96%
Cc1ccccc1S(=O)(=O)c1c(C)cc(C)n(C)c1=O 6.26%

Reference: PubChem BioAssay AID1117319 (Southern Research Institute, 2015)
